Screening data from PubChem.
TRAIL sens C8: caspase-8 TRAIL sensitization | inhibition (viability loss, TRAIL sensitization), % at 10 µM | actives 1% (n = 360,000) | NB7+C8 cells + TRAIL, ATPlite viability luminescence;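 active means compounds causing at least 50% loss of cell viability in the single-dose screen, relative to plate controls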
SENP7 block: blocks the human protease SENP7; recombinant SENP7, Z-RLRGG-aminoluciferin luminescence, 40 min; actives 1.5% (n = 330,000); inhibition, % at 5 µM;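 active means inhibition above about 50% at the single test dose, limit read from the data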
PPC-1+TRAIL kill: kills PPC-1 cancer cells in the presence of TRAIL; actives 0.41% (n = 220,000); PPC-1 cells + TRAIL, ATPLite viability luminescence; cell killing (% activity), % at 4 µM or 5 µM;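 active means cell killing above 50% in the first pass at 4 µM, then a duplicate retest at 5 µM averaging 50% or more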
SENP8 block-1: blocks human SENP8 cleavage of Nedd8 substrate; AID 602440; inhibition, % at 20 µM; actives 0.64% (n = 360,000); recombinant SENP8, Nedd8 substrate fluorescence; in the data active means inhibition mostly above about 40%, no sharp cut-off; inactive means mostly below about 27%
Target sequence (Q96LD8 whole entry, looked up): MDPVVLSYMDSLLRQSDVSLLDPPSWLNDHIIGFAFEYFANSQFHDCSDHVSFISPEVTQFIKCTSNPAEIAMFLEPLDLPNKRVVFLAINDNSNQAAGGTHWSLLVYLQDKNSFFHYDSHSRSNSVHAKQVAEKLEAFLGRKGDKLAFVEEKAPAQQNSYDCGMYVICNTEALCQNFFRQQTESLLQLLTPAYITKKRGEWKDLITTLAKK
SENP6 block: blocks the human protease SENP6; Recombinant SENP6 catalytic domain, aminoluciferin luminescence; AID 2599; actives 1.8% (n = 330,000); inhibition, % at 10 µM;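 active means inhibition above about 50% at the single tested dose, limit read from the data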
SENP8 block-2: blocks the human protease SENP8 | Q96LD8 | purified SENP8, Z-RLRGG-aminoluciferin cleavage, luminescence | inhibition, % at 10 µM | actives 1.2% (n = 330,000) | AID 2540; in the data active means inhibition above about 50%
SENP8 confirm: human SENP8 inhibition, confirmed | shares compounds with SENP7 block | Recombinant SENP8, Z-RLRGG-aminoluciferin luminescence, 60 min | inhibition, % at 12.5 µM | actives 40% (n = 6,200) | AID 488912;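 active means mean inhibition across replicates above about 50%, limit read from the data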
SENP6 confirm: confirmation of human SENP6 protease inhibitors | shares compounds with SENP7 block | recombinant SENP6, Z-RLRGG-aminoluciferin luminescence | inhibition, % at 12.5 µM | actives 58% (n = 6,200)
SENP7 confirm: confirmation of human SENP7 protease inhibitors | shares compounds with SENP7 block | inhibition, % at 12.5 µM | recombinant SENP7, Z-RLRGG-aminoluciferin luminescence, 40 min | AID 488917 | actives 69% (n = 6,200)
Casp3 select: selectivity test for SENP inhibitors: human caspase-3 inhibition; purified caspase-3, Z-DEVD-aminoluciferin luminescence, 60 min; shares compounds with SENP7 block; AID 488918; actives 60% (n = 6,200); inhibition, % at 12.5 µM;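 active means mean inhibition above about 50%, limit read from the data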
Target sequence (P42574 28-227 limits assumed): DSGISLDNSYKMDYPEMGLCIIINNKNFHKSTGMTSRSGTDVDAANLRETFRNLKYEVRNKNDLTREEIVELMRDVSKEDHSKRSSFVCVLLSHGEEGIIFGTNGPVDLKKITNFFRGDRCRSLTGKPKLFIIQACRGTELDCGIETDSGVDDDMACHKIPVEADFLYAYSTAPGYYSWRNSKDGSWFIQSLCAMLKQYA
Luc interf: interferes with luciferase luminescence in SENP counter-screen | shares compounds with SENP7 block | Pre-incubated SENP8/Z-RLRGG-aminoluciferin, luciferase luminescence interference | inhibition, % at 12.5 µM | actives 39% (n = 6,200) | AID 488919;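 active means mean inhibition above about 50% when retested at one dose, limit read from the data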
Each line names hits and unclear results; the compound was inactive in the other large screens (follow-up assays come after a bar, where shown). Compounds with a hit are over-represented: about 3% of the library has one in this group of screens.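 How the source made its calls, unless noted: active means mean inhibition above about 50% in the one-dose retest (limit read from the data); inactive means the rest.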

CCOC(=O)c1c(C)[nH]c(C)c1C(=O)COC(=O)c1nn(CC)c(=O)c2ccccc12	none (no result: SENP7 block, PPC-1+TRAIL kill, SENP6 block, SENP8 block-2)
Cc1ccc(S(=O)(=O)CC(=O)Nc2ncc([N+](=O)[O-])s2)cc1	none (no result: PPC-1+TRAIL kill)
CCN(CC)c1ccc(NC(=S)NC(=O)c2ccco2)cc1	none (no result: PPC-1+TRAIL kill)
O=C(Oc1ccc[nH]c1=O)c1ccc(F)cc1	none (no result: SENP7 block, PPC-1+TRAIL kill, SENP6 block, SENP8 block-2)
Cc1cccc(NC(=S)Nc2cccc3ccccc23)c1	SENP6 block 91, SENP8 block-2 89 (no result: PPC-1+TRAIL kill) | SENP8 confirm inactive | SENP6 confirm inactive | SENP7 confirm inactive | Casp3 select inactive | Luc interf inactive
Cc1ccccc1NC(=O)CSc1ccc(-c2cccnc2)nn1	none (no result: PPC-1+TRAIL kill)
COc1ccc(C)cc1Nc1n[n+](-c2ccccc2)c(-c2ccc(NC(C)=O)cc2)s1	none (no result: PPC-1+TRAIL kill)
COc1cc(S(=O)(=O)Nc2ccc3c(c2)C(=O)N(C)C3=O)ccc1NC(C)=O	none (no result: PPC-1+TRAIL kill)
O=C(Oc1ccccc1C(=S)N1CCOCC1)c1cccc([N+](=O)[O-])c1	none (no result: PPC-1+TRAIL kill)
O=C(NC(=S)Nc1cc([N+](=O)[O-])ccc1O)c1ccc2c(c1)OCO2	SENP7 block 81, SENP6 block 90, SENP8 block-2 89 (no result: PPC-1+TRAIL kill) | SENP8 confirm 93 | SENP6 confirm 94 | SENP7 confirm 97 | Casp3 select 87 | Luc interf 77
Cc1cccc(C(=O)Nc2nc3ccc(S(C)(=O)=O)cc3s2)c1	SENP7 block 74.1, SENP6 block 75.1, SENP8 block-2 63.3 (no result: PPC-1+TRAIL kill) | SENP8 confirm inactive | SENP6 confirm inactive | SENP7 confirm 88.0 | Casp3 select 77.8 | Luc interf inactive
Cc1cccc(/C=N/NC(=O)Cc2ccc(Cl)cc2)c1O	none (no result: PPC-1+TRAIL kill)
COc1cc(SC)ccc1C(=O)NNC(=O)c1cc(C)oc1C	TRAIL sens C8 69.1, SENP7 block 97.5, SENP6 block 97.9, SENP8 block-2 93.9 (no result: PPC-1+TRAIL kill) | SENP8 confirm 97.6 | SENP6 confirm 98.6 | SENP7 confirm 102.6 | Casp3 select 98.3 | Luc interf 92.6
COc1ccc(C)c2sc(N(CCN(C)C)C(=O)/C=C/c3cccs3)nc12	none (no result: PPC-1+TRAIL kill)
Cc1ccnc(Nc2nc(-c3ccc(F)cc3)cs2)c1	SENP6 block 62.6 (no result: PPC-1+TRAIL kill) | SENP8 confirm inactive | SENP6 confirm inactive | SENP7 confirm 75.7 | Casp3 select inactive | Luc interf inactive
CCOC(=O)c1c(C)[nH]c(N=Nc2cccc(OC)c2)c1C	SENP7 block 58.3 | SENP8 confirm 58.1 | SENP6 confirm 61.8 | SENP7 confirm 88.3 | Casp3 select inactive | Luc interf inactive
Cc1csc(NC(=O)CSc2nc(=O)n(CCN(C)C)c3c2CCCC3)n1	none (no result: PPC-1+TRAIL kill)
O=C(Nc1ccc2ccccc2c1)c1ccc(Cl)cc1Cl	TRAIL sens C8 60.9, SENP7 block 84.7, SENP6 block 67.5, SENP8 block-2 55.5 | SENP8 confirm inactive | SENP6 confirm 53.8 | SENP7 confirm 50.5 | Casp3 select 54.6 | Luc interf inactive
O=C(CCS(=O)(=O)Cc1ccccc1)Nc1ncc([N+](=O)[O-])s1	SENP7 block 83, SENP6 block 88, SENP8 block-2 84 (no result: PPC-1+TRAIL kill) | SENP8 confirm inactive | SENP6 confirm 83 | SENP7 confirm 97 | Casp3 select 71 | Luc interf 82
CC(C)(C)c1nnc2sc(SCCN3C(=O)c4ccccc4C3=O)nn2c1=O	none
O=C(COC(=O)c1ccc(Br)o1)Nc1ncc([N+](=O)[O-])s1	SENP6 block 74, SENP8 block-2 65 (no result: PPC-1+TRAIL kill) | SENP8 confirm 69 | SENP6 confirm 66 | SENP7 confirm 86 | Casp3 select 78 | Luc interf 73
COc1ccc(S(=O)(=O)Nc2cccc3c2O[C@H](CN(C)C(=O)Nc2c(C)noc2C)[C@@H](C)CN([C@H](C)CO)C3=O)cc1	none (no result: PPC-1+TRAIL kill)
COc1cccc(C(=O)Nc2cccc(SC)c2)c1	SENP7 block 75, SENP6 block 79, SENP8 block-2 55 | SENP8 confirm 72 | SENP6 confirm 72 | SENP7 confirm 90 | Casp3 select 65 | Luc interf 70
O=C(Nc1cccc(C(=O)N2CCOCC2)c1)c1ncn[nH]1	SENP7 block 84.5 | SENP8 confirm inactive | SENP6 confirm inactive | SENP7 confirm inactive | Casp3 select inactive | Luc interf inactive
COc1ccc(-c2ccc(SCc3ccccn3)nn2)cc1OC	none
CCOc1cccc(C(=O)Nc2ccc(NC(=O)c3ccccc3)c(C)c2)c1	SENP7 block 78, SENP6 block 78, SENP8 block-2 77 (no result: PPC-1+TRAIL kill) | SENP8 confirm inactive | SENP6 confirm inactive | SENP7 confirm inactive | Casp3 select 86 | Luc interf inactive
C[C@@H]1CN([C@@H](C)CO)S(=O)(=O)c2ccc(Br)cc2O[C@@H]1CN(C)S(=O)(=O)c1cn(C)cn1	none (no result: SENP7 block, PPC-1+TRAIL kill, SENP6 block, SENP8 block-2)
COC(=O)c1ccc(C(=O)N=c2sccn2C)cc1	SENP7 block 51.9, SENP6 block 55.3 (no result: PPC-1+TRAIL kill) | SENP8 confirm inactive | SENP6 confirm inactive | SENP7 confirm 76.4 | Casp3 select 78.0 | Luc interf inactive
O=C(CCN1C(=O)S/C(=C\c2ccc(F)cc2)C1=O)Nc1ccc(C(=O)O)c(O)c1	SENP7 block 60, SENP6 block 82, SENP8 block-2 75 (no result: PPC-1+TRAIL kill) | SENP8 confirm 85 | SENP6 confirm 80 | SENP7 confirm 81 | Casp3 select inactive | Luc interf 79
CCOC(=O)c1c(C)[nH]c(N=Nc2ccc(C)cc2)c1C	SENP6 block 53.3 | SENP8 confirm inactive | SENP6 confirm inactive | SENP7 confirm inactive | Casp3 select inactive | Luc interf inactive
CSc1ccc(C=NNc2ccc(S(=O)(=O)Nc3ccccc3C(=O)O)cc2[N+](=O)[O-])cc1	none (no result: PPC-1+TRAIL kill)
Nc1ccc2c(c1)C(=O)CCC2	none (no result: SENP7 block, PPC-1+TRAIL kill, SENP6 block, SENP8 block-2)
CC(=O)c1c(C)oc2ccc(OCc3ccccc3)cc12	SENP6 block 55 (no result: PPC-1+TRAIL kill) | SENP8 confirm inactive | SENP6 confirm inactive | SENP7 confirm 68 | Casp3 select inactive | Luc interf inactive
Cc1c(NC(=O)CSCc2ccco2)c(=O)n(-c2ccccc2)n1C	none (no result: PPC-1+TRAIL kill)
CCOC(=O)c1c(C)[nH]c(C(=O)N2CCc3cc(OC)c(OC)cc3C2)c1C	none (no result: PPC-1+TRAIL kill)
CCN(C(=O)COC(=O)c1ccc(O)cc1O)c1c(N)n(Cc2ccccc2)c(=O)[nH]c1=O	none (no result: PPC-1+TRAIL kill)
Cc1ccccc1NC(=O)Cn1c(C)nc2ccc(NC(=O)C3CC3)cc2c1=O	SENP7 block 71.3 | SENP8 confirm inactive | SENP6 confirm inactive | SENP7 confirm inactive | Casp3 select inactive | Luc interf inactive
